Assay results from the supplement of paper PMC10849652.
About 7,900 targets were measured; listed, in parts, are those with a hit and a random draw of the rest. About 0.6% of all pairs of compound and target were hits. A number with no mark means an inactive call.

Columns and labels:
Assay in all cases: log2 fold change, soluble protein after heating vs DMSO (PISA); higher = thermal stabilisation; K562 cells, 10 uM, 30 min; active = over 0.2 and 3.5 SD of the protein, either way, in both replicates (recomputed)
[1] = compound: NC(=O)Nc1cc(-c2cccc(F)c2)sc1C(=O)N[C@H]1CCCNC1
Procedure, shortened: (§1)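 K562 cells at 2×10^6 cells/mL were treated for 30 min with 10 μM compound, and aliquots were heated for 3 min over 48°C-58°C before pooling. Extraction used PBS with 0.5% NP-40 at 4°C, and soluble protein was the supernatant after 21,000xg for 90 min, measured by TMTpro 16plex LC-MS/MS with channel sums equalised. Thermal stability values, relative to control samples and from duplicates, are log2 fold changes.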

[2] = compound: NC(=O)c1cnc(N[C@@H]2CCCC[C@@H]2N)nc1Nc1cccc(-n2nccn2)c1
Procedure, shortened: as §1

[3] = compound: NC1(c2ccc(-c3nc4ccn5c(=O)[nH]nc5c4cc3-c3ccccc3)cc2)CCC1
Procedure, shortened: as §1

[4] = compound: NCC(=O)Nc1ccc(-n2nc(C(F)(F)F)cc2-c2ccc3c(ccc4ccccc43)c2)cc1
Procedure, shortened: as §1

entinostat = compound: Nc1ccccc1NC(=O)c1ccc(CNC(=O)OCc2cccnc2)cc1 [entinostat]
Procedure, shortened: as §1

vorinostat = compound: O=C(CCCCCCC(=O)Nc1ccccc1)NO [vorinostat]
Procedure, shortened: as §1

citarinostat = compound: O=C(CCCCCCNC(=O)c1cnc(N(c2ccccc2)c2ccccc2Cl)nc1)NO [citarinostat]
Procedure, shortened: as §1

silmitasertib = compound: O=C(O)c1ccc2c(c1)nc(Nc1cccc(Cl)c1)c1ccncc12 [silmitasertib]
Procedure, shortened: as §1

[5] = compound: O=C1NC(=O)C(c2cnc3ccccn23)=C1c1cn2c3c(cc(F)cc13)CN(C(=O)N1CCCCC1)CC2
Procedure, shortened: as §1

[6] = compound: c1cc(OCCN2CCCCC2)cc(-c2n[nH]c3ccc(-c4nnc[nH]4)cc23)c1
Procedure, shortened: as §1

Sequence of UniProt Q92930 (Q92930 whole entry, looked up): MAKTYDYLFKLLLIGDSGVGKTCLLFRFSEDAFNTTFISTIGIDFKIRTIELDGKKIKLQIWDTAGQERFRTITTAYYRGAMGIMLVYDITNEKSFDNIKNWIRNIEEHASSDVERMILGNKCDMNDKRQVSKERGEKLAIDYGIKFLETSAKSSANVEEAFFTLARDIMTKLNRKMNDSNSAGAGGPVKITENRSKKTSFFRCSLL
Sequence of UniProt O75056 (O75056 whole entry, looked up): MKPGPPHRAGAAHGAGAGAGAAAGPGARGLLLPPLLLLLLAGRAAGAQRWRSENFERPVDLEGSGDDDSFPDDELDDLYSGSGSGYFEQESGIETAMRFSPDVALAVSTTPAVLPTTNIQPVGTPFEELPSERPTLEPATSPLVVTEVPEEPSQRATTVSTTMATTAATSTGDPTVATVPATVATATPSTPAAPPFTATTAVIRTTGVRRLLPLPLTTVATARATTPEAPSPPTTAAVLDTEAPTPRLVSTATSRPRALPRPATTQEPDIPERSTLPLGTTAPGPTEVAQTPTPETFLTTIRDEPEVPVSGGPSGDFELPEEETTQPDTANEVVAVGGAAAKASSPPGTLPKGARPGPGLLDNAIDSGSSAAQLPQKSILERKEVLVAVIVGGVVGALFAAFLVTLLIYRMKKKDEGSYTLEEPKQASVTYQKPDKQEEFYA
Sequence of UniProt O94979 (O94979 whole entry, looked up): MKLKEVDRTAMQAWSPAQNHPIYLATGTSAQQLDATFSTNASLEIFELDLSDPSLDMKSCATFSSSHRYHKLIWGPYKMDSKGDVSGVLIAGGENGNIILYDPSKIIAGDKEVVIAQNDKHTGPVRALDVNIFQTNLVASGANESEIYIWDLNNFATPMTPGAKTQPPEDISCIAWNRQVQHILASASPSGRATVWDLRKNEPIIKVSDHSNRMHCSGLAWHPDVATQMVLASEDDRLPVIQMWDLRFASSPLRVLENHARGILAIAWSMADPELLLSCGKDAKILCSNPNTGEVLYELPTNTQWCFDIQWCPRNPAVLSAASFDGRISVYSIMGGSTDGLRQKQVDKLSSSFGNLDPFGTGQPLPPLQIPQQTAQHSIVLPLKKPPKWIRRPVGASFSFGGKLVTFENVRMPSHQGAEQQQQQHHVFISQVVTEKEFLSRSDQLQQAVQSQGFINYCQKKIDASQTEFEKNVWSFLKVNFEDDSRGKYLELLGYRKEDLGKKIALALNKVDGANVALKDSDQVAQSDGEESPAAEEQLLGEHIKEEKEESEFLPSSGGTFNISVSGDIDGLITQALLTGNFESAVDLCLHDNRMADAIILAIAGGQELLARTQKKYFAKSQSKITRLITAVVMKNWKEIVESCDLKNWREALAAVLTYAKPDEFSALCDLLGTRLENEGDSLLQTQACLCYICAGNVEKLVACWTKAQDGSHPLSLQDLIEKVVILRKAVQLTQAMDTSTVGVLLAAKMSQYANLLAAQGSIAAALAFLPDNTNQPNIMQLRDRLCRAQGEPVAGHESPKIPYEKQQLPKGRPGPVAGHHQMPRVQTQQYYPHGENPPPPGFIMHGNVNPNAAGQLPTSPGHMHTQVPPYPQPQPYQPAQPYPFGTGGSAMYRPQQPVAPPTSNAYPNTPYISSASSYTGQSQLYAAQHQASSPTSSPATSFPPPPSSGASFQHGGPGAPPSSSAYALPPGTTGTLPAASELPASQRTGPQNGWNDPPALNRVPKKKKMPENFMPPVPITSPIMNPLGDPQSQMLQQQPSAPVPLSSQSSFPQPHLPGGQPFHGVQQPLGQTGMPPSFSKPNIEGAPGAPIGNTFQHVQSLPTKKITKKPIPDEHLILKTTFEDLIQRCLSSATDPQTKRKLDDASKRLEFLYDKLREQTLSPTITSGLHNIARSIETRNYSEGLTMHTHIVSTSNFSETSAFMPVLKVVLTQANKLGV
Sequence of UniProt Q99496 (Q99496 whole entry, looked up): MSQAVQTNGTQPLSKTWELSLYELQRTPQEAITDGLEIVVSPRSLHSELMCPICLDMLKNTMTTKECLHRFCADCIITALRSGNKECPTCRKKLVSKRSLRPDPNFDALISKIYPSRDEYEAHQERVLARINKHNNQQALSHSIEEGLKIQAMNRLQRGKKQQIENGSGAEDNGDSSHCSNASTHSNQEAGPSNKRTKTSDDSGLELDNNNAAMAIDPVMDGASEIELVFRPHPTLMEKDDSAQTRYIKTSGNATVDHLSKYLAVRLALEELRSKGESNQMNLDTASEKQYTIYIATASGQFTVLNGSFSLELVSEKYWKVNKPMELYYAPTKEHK
Sequence of UniProt Q8IZE3 (Q8IZE3 whole entry, looked up): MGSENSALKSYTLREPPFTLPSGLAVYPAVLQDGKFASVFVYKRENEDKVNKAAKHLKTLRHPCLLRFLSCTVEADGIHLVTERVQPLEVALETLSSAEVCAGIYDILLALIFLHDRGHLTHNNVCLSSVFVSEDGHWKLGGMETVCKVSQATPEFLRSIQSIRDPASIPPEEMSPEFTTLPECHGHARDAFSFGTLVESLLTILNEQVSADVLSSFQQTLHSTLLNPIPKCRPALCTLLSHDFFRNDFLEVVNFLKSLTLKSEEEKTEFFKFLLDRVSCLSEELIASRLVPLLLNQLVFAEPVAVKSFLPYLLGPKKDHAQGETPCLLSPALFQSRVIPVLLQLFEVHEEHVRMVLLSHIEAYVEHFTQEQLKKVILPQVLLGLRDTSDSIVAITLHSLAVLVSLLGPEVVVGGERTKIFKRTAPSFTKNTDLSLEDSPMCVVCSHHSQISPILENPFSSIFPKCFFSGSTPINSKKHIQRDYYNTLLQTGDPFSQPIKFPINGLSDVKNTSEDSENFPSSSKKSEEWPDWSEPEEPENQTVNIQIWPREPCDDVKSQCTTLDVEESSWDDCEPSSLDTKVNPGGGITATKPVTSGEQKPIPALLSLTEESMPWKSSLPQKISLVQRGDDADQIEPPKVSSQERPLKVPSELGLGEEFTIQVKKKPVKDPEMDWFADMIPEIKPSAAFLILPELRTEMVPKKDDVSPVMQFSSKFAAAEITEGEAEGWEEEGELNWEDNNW
Sequence of UniProt Q9H2M9 (Q9H2M9 whole entry, looked up): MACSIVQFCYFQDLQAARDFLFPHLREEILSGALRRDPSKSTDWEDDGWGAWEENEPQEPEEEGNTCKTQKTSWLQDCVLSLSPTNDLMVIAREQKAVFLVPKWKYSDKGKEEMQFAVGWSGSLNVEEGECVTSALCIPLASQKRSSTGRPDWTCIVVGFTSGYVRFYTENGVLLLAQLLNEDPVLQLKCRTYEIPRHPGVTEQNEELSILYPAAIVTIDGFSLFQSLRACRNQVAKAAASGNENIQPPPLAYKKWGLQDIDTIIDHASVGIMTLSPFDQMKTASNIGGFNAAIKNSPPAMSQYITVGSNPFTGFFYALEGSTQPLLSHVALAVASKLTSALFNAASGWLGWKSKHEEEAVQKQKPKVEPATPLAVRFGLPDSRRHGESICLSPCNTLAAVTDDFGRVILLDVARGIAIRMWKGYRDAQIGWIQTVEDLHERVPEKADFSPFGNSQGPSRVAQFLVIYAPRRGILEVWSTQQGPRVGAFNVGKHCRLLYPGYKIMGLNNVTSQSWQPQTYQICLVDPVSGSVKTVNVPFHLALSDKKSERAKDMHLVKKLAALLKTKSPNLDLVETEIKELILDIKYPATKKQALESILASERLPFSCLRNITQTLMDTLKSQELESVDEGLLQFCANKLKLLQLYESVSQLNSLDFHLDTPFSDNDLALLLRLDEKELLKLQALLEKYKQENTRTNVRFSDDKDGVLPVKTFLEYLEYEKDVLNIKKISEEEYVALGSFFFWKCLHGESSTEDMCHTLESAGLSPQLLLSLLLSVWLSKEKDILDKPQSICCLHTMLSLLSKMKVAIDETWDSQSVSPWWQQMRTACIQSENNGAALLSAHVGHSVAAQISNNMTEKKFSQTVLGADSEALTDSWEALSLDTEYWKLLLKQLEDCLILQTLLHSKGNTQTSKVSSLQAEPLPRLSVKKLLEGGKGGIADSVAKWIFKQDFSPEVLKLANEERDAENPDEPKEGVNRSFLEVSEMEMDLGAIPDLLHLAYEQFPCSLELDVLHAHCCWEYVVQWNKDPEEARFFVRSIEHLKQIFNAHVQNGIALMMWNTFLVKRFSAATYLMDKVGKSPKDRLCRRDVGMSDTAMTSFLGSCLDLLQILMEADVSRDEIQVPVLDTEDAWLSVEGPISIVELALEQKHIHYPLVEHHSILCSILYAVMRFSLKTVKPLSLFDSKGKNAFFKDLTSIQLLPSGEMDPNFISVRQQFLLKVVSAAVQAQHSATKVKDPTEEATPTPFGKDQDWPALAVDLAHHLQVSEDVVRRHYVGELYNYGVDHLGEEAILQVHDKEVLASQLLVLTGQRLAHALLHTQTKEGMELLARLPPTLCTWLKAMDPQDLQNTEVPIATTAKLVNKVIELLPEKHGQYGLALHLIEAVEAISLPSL
Sequence of UniProt Q15758 (Q15758 whole entry, looked up): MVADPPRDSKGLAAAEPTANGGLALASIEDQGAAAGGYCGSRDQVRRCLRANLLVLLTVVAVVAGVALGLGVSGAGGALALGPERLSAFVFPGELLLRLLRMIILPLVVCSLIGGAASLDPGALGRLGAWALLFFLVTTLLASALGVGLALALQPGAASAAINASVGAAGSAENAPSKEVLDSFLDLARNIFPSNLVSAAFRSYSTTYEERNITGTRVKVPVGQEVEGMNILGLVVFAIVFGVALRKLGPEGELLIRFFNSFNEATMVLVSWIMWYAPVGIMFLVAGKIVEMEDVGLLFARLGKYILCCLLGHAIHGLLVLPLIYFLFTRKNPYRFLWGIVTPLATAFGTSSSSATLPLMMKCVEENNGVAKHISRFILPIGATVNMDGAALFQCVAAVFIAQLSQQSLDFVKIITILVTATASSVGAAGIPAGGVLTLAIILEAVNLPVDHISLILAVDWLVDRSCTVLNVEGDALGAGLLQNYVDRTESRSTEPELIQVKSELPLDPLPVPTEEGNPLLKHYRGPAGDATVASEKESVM
Sequence of UniProt P60602 (P60602 whole entry, looked up): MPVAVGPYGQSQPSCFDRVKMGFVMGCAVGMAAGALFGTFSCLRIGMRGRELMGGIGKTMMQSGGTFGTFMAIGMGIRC

Target	log2 fold change [1]	log2 fold change [2]	log2 fold change [3]	log2 fold change [4]	log2 fold change (entinostat)	log2 fold change (vorinostat)	log2 fold change (citarinostat)	log2 fold change (silmitasertib)	log2 fold change [5]	log2 fold change [6]
SLC1A5 (UniProt Q15758)	-0.057	0.117	0.155	0.03	-0.041	-0.039	-0.003	-0.016	-0.001	-0.03
SIK3 (UniProt H0Y4E8)	-0.022	0.08	-0.22	-0.038	-0.075	-0.053	-0.053	0.054		-0.098
RAB8B (UniProt Q92930)	0.203	0.017	-0.053	0.2	0.116	0.073	0.03	-0.049	-0.013	0.093
RAD50, A0A494C0Y7	-0.032	-0.159	-0.28	-0.175	-0.103	-0.086	0.095	0.103		-0.279
RPS4X (UniProt P62701)	0.088	0.095	0.216	0.088	-0.048	0.005	-0.104	0.014	0.126	-0.204
SEC31A (UniProt O94979)	-0.078	-0.024	-0.022	-0.099	0.041	0.003	0.042	0.063	-0.048	0.07
RRAGB (UniProt Q5VZM2)	0.112	-0.017	-0.317 (active)	0.023	0.012	0.018	-0.006	0.031	0.008	0.05
RAP2C (UniProt Q9Y3L5)	0.072	0.299 (active)	0.133	0.118	-0.045	0.051	0.056	-0.04	-0.008	-0.061
RAB3GAP2 (UniProt Q9H2M9)	-0.049	-0.067	-0.089	-0.04	0.057	0.106	0.089	0.095	0.099	-0.065
RALY (UniProt Q9UKM9)	-0.039	0.071	0.353	0.026	-0.02	-0.105	-0.064	0.128	0.072	-0.106
RNF2 (UniProt Q99496)	-0.04	-0.023	-0.003	-0.051	0.102	-0.048	0.054	0.003	-0.014	-0.102
SEPTIN5 (UniProt G3XAH0)	0.008	0.004	-0.142	0.016	-0.031	0.16		-0.023	-0.028	
SGPL1 (UniProt O95470)	-0.01	0.004	-0.005	0.144	0	-0.014	0.009	-0.034	0.064	-0.134
RPA1 (UniProt P27694)	-0.189	0.007	-0.049	-0.052	0.06	0.106	0.079	-0.02	-0.046	0.006
RNF167 (UniProt Q9H6Y7)	0.015	-0.062	-0.278	-0.03	-0.032	0.014		0.095	-0.028	
RHEB (UniProt Q15382)	-0.042	-0.014	-0.058	-0.029	-0.012	0.002	0.022	-0.033	-0.038	-0.025
RCOR3 isoform 3 (UniProt Q9P2K3)	0.019	-0.067	-0.129	-0.177	0.1	0.127	0.115	-0.043		-0.075
RBM26 isoform 2 (UniProt Q5T8P6)	-0.001	0.031	-0.135	-0.103	0.141	0.103	0.193	-0.1	-0.05	0.017
SCAMP2 (UniProt H3BUB6)	-0.31	-0.392	0.021	-0.311	-0.175		-0.364	0.129	-0.267	-0.118
RPTOR (UniProt Q8N122)	-0.026	-0.139	-0.243 (active)	-0.021	0.009	0.007	0.056	0.085	-0.025	-0.008
SERINC1 (UniProt Q9NRX5)	-0.061	-0.241	0.004	-0.174	-0.009		0.088	0.197	0.032	0.022
RNF185 (UniProt Q96GF1)		-0.022	-0.072	-0.139		-0.28	-0.135	0.001		0.072
SEMG2 (UniProt Q02383)	-0.013	0.046	0.651		0.033	-0.073	0.066	0.001	0.051	-0.067
RBMY1E (UniProt A6NEQ0)			-0.246			0.07	0.063	-0.156		-0.081
SDCBP isoform 2 (UniProt O00560)	-0.038		-0.286		0.004	-0.01	0.024	0.124	-0.041	0.097
RBM48 isoform 2 (UniProt Q5RL73)	-0.334	-0.008			0.262	0.005			0.029	
SAFB2 (UniProt K7EQU4)									0.007	

Target	log2 fold change [1]	log2 fold change [2]	log2 fold change [3]	log2 fold change [4]	log2 fold change (entinostat)	log2 fold change (vorinostat)	log2 fold change (citarinostat)	log2 fold change (silmitasertib)	log2 fold change [5]	log2 fold change [6]
S100A10 (UniProt P60903)	0.3	0.283			0.189	-0.023	0.333			0.792 (active)
SLC12A5 (UniProt Q9H2X9)	-0.111	-0.077	-0.064	-0.043	-0.05		0.129	0.05	-0.032	-0.062
RMDN2 isoform 2 (UniProt Q96LZ7)			-0.018	0.116				-0.275		
SDC3 (UniProt O75056)	0.044	-0.016		0.026	0.035	0.211	0.354		0.09	0.174
RPS6KA5 (UniProt O75582)			-0.138				-0.101	0.045	-0.088	0.092
RNF220 isoform 3 (UniProt Q5VTB9)		0.115								
SDHAF4 (UniProt Q5VUM1)	-0.016	0.07	-0.111		-0.021		0.076	0.04	0.005	0.108
RPS3A (UniProt D6R9B6)	-0.41	-0.391			-0.234					
RPS3 (UniProt E9PJN9)						0.2	0			-0.048
RAB3D (UniProt O95716)		0.113	0.032	-0.007		-0.126	0.055	0.027		0.051
RAPGEF4 (UniProt Q8WZA2)	-0.095	-0.13	-0.054	-0.04	-0.003		0.161	0.125	-0.279	0.127
RBM6 (UniProt P78332)	0.099	-0.06	0.222		-0.317	-0.012		0.017		
RICTOR isoform 3 (UniProt Q6R327)	0.075	0.054			0.044	0.211	0.066		0.289	-0.155
RBM26 isoform 3 (UniProt Q5T8P6)	-0.079	-0.046			0.103					
RAB3IL1 (UniProt E9PK89)	0.062	0.11		0.018	-0.023	0.112	0.049		-0.234	0.016
SAMD4B (UniProt Q5PRF9)	-0.459				0.133	-0.069			0.067	
RPS19 (UniProt M0R2L9)		-0.159	0.453					-0.634		
RPAIN isoform 8 (UniProt Q86UA6)	-0.017	-0.044		-0.093	0.014				-0.012	
ROMO1 (UniProt P60602)	-0.105	0.046	-0.051		0.011	-0.013	0.072	0.032	0.062	-0.042
RALGPS2 (UniProt Q86X27)		0.258	-0.08	0.175		0.074	0.219	0.089	0.34	-0.153
RNF41 (UniProt Q9H4P4)		0.082					0.044			-0.018
SCYL3 isoform 2 (UniProt Q8IZE3)		0.001	-0.185	-0.055		0.031	-0.047	0.021	-0.053	0.173
ROCK1 (UniProt Q13464)		0.054	-0.09	-0.029	-0.002	0.029	0.068		-0.054	
SCLT1 (UniProt Q96NL6)	-0.007		-0.057	-0.077	-0.023	0.064		-0.01		
RABGAP1L isoform 5 (UniProt Q5R372)	-0.246	-0.094	-0.021		-0.051			0.106	-0.315 (active)	
SLC1A3 (UniProt P43003)		0.237	0.103	-0.055		0.143	-0.096	-0.021	-0.18	-0.182
RNF26 (UniProt Q9BY78)				-0.161		-0.094				
